The values that follow come from PubChem BioAssay (Tox21).

The structures appear in SMILES notation. Where “and” joins values, the source holds several entries; their conditions need not be identical. Equal entries are not always repeated. Inconclusive results are not listed. The source holds several records for some structures; these can differ, active in one and inactive in another. Calls of active or inactive are those of the source. Unless noted, calls follow the shape of the dose curve; as a rule, active = well fitted curve in the direction sought with a large enough effect in the repeat runs; inconclusive = weak or mixed curves; inactive = no such curve, though single readings can be large; an effect the other way counts as inactive or inconclusive.

The nature of assay [1]: qHTS RealTime-Glo MT Cell Viability Assay in HEK293 cells - 0 hour (AID 1224880). Also: top concentration of the series differs between compounds; nearly all actives have a fitted effect of over 45% in size. In outline: (§1)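 Kinetic, non-lysing viability readout. Seed HEK293 (600/well) with reagent, incubate 5 h at 37 C/5% CO2, pin 23 nL compound in DMSO, incubate at 37 C, read luminescence at 0, 8, 16, 24, 32, 40 h.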
On the technique in general: Quantitative high-throughput screening tests each substance at several concentrations.

Assay [2] in a line: A CellTox Green Cytotoxicity Assay to monitor cytotoxicity in HEK293 cells - 32 hour (AID 1224881). Also: nearly all actives have a fitted effect of over 40% in size. Also: potency is read from the fitted curve at half-maximal effect. Put shortly: (§2)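 Real-time, in one plate: 600 HEK293 cells/well with dead-cell DNA dye, pinned compound after 5 h, 37 C incubation over 40 h; viable cells give no appreciable fluorescence.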
Assay [3] in a line: A CellTox Green Cytotoxicity Assay to monitor cytotoxicity in HepG2 cells - 0 hour (AID 1224882). Also: nearly all actives have a fitted effect of over 35% in size. Also: potency is read from the fitted curve at half-maximal effect. Put shortly: (§3)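 Cytotoxicity was tracked as dead-cell DNA fluorescence in HepG2 cells treated with test compounds at 37 C; each time-point value comes from one kinetic series spanning 0, 8, 16, 24, 32 and 40 h.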
Assay [4] is described as follows: A CellTox Green Cytotoxicity Assay to monitor cytotoxicity in HepG2 cells - 32 hour (AID 1224883). Also: nearly all actives have a fitted effect of over 50% in size. In outline: as §3
The nature of assay [5]: A CellTox Green Cytotoxicity Assay to monitor cytotoxicity in HEK293 cells - 8 hour (AID 1224884). Also: nearly all actives have a fitted effect of over 35% in size. Also: potency is read from the fitted curve at half-maximal effect. Put shortly: as §2
The nature of assay [6]: qHTS RealTime-Glo MT Cell Viability Assay in HepG2 cells - 16 hour (AID 1224885). Also: nearly all actives have a fitted effect of over 50% in size. Also: potency is read from the fitted curve at half-maximal effect. Put shortly: (§4)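 Cells + NanoLuc/prosubstrate dispensed (600 cells/well) → 5 h at 37 C/5% CO2 → compounds in DMSO transferred → 40 h incubation at 37 C, luminescence read at 0, 8, 16, 24, 32, 40 h.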
Assay [7] in a line: qHTS RealTime-Glo MT Cell Viability Assay in HEK293 cells - 24 hour (AID 1224886). Also: nearly all actives have a fitted effect of over 50% in size. Also: potency is read from the fitted curve at half-maximal effect. In outline:
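Tox21 10K qHTS, HEK293, 600 cells/well, RealTime-Glo reagent co-dispensed with cells; 5 h preincubation, compound by pintool, 37 C, luminescence at 0–40 h.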

Assay [8] is described as follows: qHTS RealTime-Glo MT Cell Viability Assay in HEK293 cells - 8 hour (AID 1224887). Also: nearly all actives have a fitted effect of over 50% in size. Also: potency is read from the fitted curve at half-maximal effect. In outline: as §1
Assay [9] is described as follows: A CellTox Green Cytotoxicity Assay to monitor cytotoxicity in HEK293 cells - 16 hour (AID 1224888). Also: nearly all actives have a fitted effect of over 35% in size. Put shortly:
as §2

Assay [10] is described as follows: qHTS RealTime-Glo MT Cell Viability Assay in HepG2 cells - 0 hour (AID 1224889). Also: nearly all actives have a fitted effect of over 50% in size. Put shortly:
as §4

Assay [11] can be described thus: A CellTox Green Cytotoxicity Assay to monitor cytotoxicity in HepG2 cells - 8 hour (AID 1224890). Also: nearly all actives have a fitted effect of over 45% in size. Also: potency is read from the fitted curve at half-maximal effect. Put shortly:
as §3

The nature of assay [12]: qHTS assay to identify small molecule antagonists of the estrogen receptor alpha (ER-alpha) signaling pathway using the BG1 cell line in the presence of 0.1 nM 17-beta-estradiol - cell viability counter screen (AID 1259241). Also: nearly all actives have a fitted effect of over 40% in size. In outline:
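VM7Luc4E2 cells (endogenous full-length ER-alpha, 4xERE-luciferase), cultured 5 days in charcoal-stripped serum, exposed to compounds with 0.1 nM 17beta-estradiol (final) for 22 hr at 37C. Viability read in same wells as live-cell protease fluorescence after 30 min.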

Assay [13] is described as follows: qHTS assay to identify small molecule antagonists of the androgen receptor (AR) signaling pathway using the MDA cell line in the presence of 0.5 nM R1881 - cell viability counter screen (AID 1259242). Also: nearly all actives have a fitted effect of over 45% in size. Also: potency is read from the fitted curve at half-maximal effect. Put shortly:
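Cells seeded at 3,000/well and allowed 5 hr at 37C, 0% CO2 before compound transfer and R1881 (0.5 nM final) addition; 16 hr later, live-cell protease fluorescence indicated cytotoxicity.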

Assay [14] in a line: qHTS assay to identify small molecule HDAC inhibitors - cell viability counter screen (AID 1259365). In outline: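 Wild-type HCT-116 cells, 1,500/well, cultured overnight, then compound-treated 2 h at 37 C. Viability measured as ATP luminescence with CellTiter-Glo after 30 min at room temperature.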
Assay [15] can be described thus: qHTS assay to identify small molecule agonists of the sonic hedgehog signaling (Shh) pathway - cell viability counter screen (AID 1259366). Also: nearly all actives have a fitted effect of over 50% in size. Also: potency is read from the fitted curve at half-maximal effect. In outline:
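NIH/3T3-derived Gli1-Luc reporter cells, 2,000 per well, received compound after 4 h and were treated about 23 h at 37C. Viability measured in the same wells by CellTiter-Fluor fluorescence after 1 h.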

Assay [16] can be described thus: qHTS assay to identify small molecule antagonists of the sonic hedgehog signaling (Shh) pathway - cell viability counter screen (AID 1259367). Also: nearly all actives have a fitted effect of over 55% in size. Also: potency is read from the fitted curve at half-maximal effect. In outline:
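Fluorescence read-out (CellTiter-Fluor, 1 hr at 37C) taken after 23 hr compound treatment of 3T3 Gli1-Luc cells stimulated with conditioned medium. Cells were seeded at 2,000 per well and pre-incubated 4 hr.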

Assay [17] has as its target Androgen receptor (Homo sapiens) (UniProt P10275). Nature of the assay: qHTS assay to identify small molecule antagonists of the androgen receptor (AR) signaling pathway using the MDA cell line in the presence of 0.5 nM R1881 (AID 1259243). Also: nearly all actives have a fitted effect of over 50% in size. Also: potency is read from the fitted curve at half-maximal effect. Put shortly:
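Luminescence from an AR/GR-responsive MMTV-luciferase construct in MDA-kb2 breast carcinoma cells, read 30 min after ONE-Glo, following 16 hr co-treatment with compounds and 0.5 nM R1881.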

Assay [18] has as its target Estrogen receptor (Homo sapiens) (UniProt P03372). Nature of the assay: qHTS assay to identify small molecule antagonists of the estrogen receptor alpha (ER-alpha) signaling pathway using the BG1 cell line in the presence of 0.1 nM 17-beta-estradiol (AID 1259244). Also: nearly all actives have a fitted effect of over 50% in size. Also: potency is read from the fitted curve at half-maximal effect. In outline:
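Luciferase signal from VM7Luc4E2 ERE-reporter cells, co-dosed with test compound and 0.1 nM final 17beta-estradiol for 22 h, read with ONE-Glo.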

The nature of assay [19]: qHTS assay to identify small molecule phospholipidosis (PLD) inducers (AID 1259344; active = well fitted curve in the direction sought with a large enough effect; an effect the other way counts as inactive or inconclusive). Put shortly: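 Read-out is LipidTOX Red fluorescence (ex 595/em 615) imaged in HepG2 cells after 24 h compound exposure at 37 C, with Hoechst nuclear counterstain (ex 352/em 461) allowing per-cell normalisation.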
Assay [20] in a line: qHTS assay to identify small molecule HDAC inhibitors (AID 1259364). Also: potency is read from the fitted curve at half-maximal effect.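 Also: wild-type HCT-116 cells with endogenous class I/II HDAC activity; nearly all actives have a fitted effect of over 45% in size.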 In outline: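 HCT-116 wt cells, 1,500/well, overnight attach. Compounds (DMSO) 2 h, 37 °C. HDAC-Glo I/II, 30 min RT. Luminescence.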

Estrogen receptor (Homo sapiens), sequence (P03372 whole entry, looked up): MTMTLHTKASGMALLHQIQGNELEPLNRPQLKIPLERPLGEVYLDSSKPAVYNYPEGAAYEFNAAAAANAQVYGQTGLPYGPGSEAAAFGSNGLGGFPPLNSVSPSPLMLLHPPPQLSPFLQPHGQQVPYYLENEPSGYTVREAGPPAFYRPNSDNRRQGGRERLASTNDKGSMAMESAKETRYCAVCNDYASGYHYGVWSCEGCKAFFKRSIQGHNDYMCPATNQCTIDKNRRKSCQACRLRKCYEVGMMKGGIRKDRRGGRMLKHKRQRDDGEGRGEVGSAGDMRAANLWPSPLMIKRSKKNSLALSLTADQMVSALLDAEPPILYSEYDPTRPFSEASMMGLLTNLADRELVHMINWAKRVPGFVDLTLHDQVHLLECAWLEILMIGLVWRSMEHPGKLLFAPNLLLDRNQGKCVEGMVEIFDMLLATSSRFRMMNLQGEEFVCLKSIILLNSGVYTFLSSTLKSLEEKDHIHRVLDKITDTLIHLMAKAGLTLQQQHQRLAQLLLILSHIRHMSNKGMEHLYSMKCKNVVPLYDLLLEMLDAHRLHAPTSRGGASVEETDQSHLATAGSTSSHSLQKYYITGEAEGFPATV
Androgen receptor (Homo sapiens), sequence (P10275 whole entry, looked up): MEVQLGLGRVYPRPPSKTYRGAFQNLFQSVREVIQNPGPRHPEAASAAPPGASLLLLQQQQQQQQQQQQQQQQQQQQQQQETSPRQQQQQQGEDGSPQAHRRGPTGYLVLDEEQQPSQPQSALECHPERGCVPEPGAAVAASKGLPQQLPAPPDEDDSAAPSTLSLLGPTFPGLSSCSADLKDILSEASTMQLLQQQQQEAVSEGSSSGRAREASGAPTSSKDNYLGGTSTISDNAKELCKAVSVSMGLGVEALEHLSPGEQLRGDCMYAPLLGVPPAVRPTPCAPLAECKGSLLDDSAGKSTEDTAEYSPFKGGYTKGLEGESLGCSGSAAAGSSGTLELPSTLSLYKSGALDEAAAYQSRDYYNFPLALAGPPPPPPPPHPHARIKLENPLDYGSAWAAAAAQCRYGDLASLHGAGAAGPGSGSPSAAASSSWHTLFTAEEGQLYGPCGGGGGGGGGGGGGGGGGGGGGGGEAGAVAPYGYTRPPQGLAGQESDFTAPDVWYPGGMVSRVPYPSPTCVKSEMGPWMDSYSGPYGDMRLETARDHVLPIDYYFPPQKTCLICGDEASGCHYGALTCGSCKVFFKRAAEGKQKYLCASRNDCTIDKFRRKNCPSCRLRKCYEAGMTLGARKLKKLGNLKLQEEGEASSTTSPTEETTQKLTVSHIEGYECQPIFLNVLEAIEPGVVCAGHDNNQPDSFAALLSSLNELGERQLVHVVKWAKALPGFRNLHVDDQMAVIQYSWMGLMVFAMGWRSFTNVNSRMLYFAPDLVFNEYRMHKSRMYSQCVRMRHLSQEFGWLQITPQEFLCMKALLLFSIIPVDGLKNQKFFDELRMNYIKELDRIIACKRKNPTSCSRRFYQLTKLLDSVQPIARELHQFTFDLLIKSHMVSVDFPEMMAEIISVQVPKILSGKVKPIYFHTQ

For `CCCCN(CC)c1c([N+](=O)[O-])cc(C(F)(F)F)cc1[N+](=O)[O-]`, the Potency result in assay [1], in [2], in assay [3], in assay [4], in assay [5] and in assay [6] was “inactive” each time. The Potency entry in assay [7], in [9], in [10], in assay [11], in assay [12] and in [13] was “inactive” throughout. For the same compound, the Potency result in assay [15] and in assay [16] was “inactive” each time. The Potency in [8] was 17.7 µM (active). The call in assay [14] was inactive.
As for `CCN(CC)C(=O)/C(Cl)=C(\C)OP(=O)(OC)OC`, the Potency entry in [1], in assay [2], in [3], in assay [5], in assay [6] and in assay [7] was “inactive” each time. The Potency entry in assay [8], in [9], in [10], in [11], in [12] and in [13] was “inactive” in each case. Besides, the Potency result in assay [17], in assay [18], in [20], in [15] and in assay [16] was “inactive” each time. For the same compound, the call in [19] and in assay [14] was inactive.
Turning to `O=Cc1ccco1`, the Potency result in assay [1], in assay [3], in assay [4], in [6], in assay [7] and in assay [8] was “inactive” in each case. In addition, the Potency entry in [10], in assay [11], in assay [12], in assay [13], in assay [20] and in [15] was “inactive” in each case. Also, in assay [16], the Potency entry was “inactive”. In addition, the Potency was 23.7 µM (active) in assay [2]; 42.2 µM (active) and inactive in assay [5]. Moreover, the outcome in assay [19] and in assay [14] was inactive.
Regarding `CC(C)Oc1cc(-n2nc(C(C)(C)C)oc2=O)c(Cl)cc1Cl`, the Potency entry in [1], in assay [3], in [4], in assay [5], in assay [6] and in assay [10] was “inactive” throughout. The Potency entry in assay [11], in assay [12], in [13], in [15] and in [16] was “inactive” in each case. In addition, the Potency in [2] is 608 nM (active) and inactive; in assay [7], 30.9 µM (active); in [17] it was 54.5 µM (active); in [18] it was 61.1 µM (active). The compound was classed as inactive in assay [14].
Consider `CC(O)CCO` (stereo not drawn), for which the Potency entry in assay [1], in assay [2], in assay [3], in [4], in assay [5] and in assay [6] was “inactive” each time. The Potency entry in [7], in [8], in assay [9], in assay [10], in assay [11] and in assay [12] was “inactive” in each case. Further, the Potency result in assay [13], in [20], in [15] and in assay [16] was “inactive” in each case. For the same compound, the outcome in assay [14] was inactive.
`O=[N+]([O-])c1c(Cl)c(Cl)c(Cl)c(Cl)c1Cl`: the Potency entry in assay [1], in assay [3], in [4], in [5], in assay [6] and in assay [7] was “inactive” in each case. Moreover, the Potency entry in assay [8], in [9], in assay [10], in assay [11], in assay [12] and in [18] was “inactive” in each case. Further, the Potency entry in assay [20] and in assay [16] was “inactive” in each case. Further, the Potency is 21.8 µM (active) and inactive in assay [2]; 27.2 µM (active) and 27.3 µM (active) in [17]; “inactive and 43.3 µM (active)” in assay [15]. For the same compound, the result in assay [14] was inactive.
As for `CCC(CC)Nc1c([N+](=O)[O-])cc(C)c(C)c1[N+](=O)[O-]`, the Potency result in assay [1], in [2], in assay [3], in [4], in [5] and in assay [6] was “inactive” throughout. The Potency entry in [7], in assay [8], in [9], in [10], in [11] and in assay [12] was “inactive” throughout. For the same compound, the Potency entry in assay [13], in [15] and in assay [16] was “inactive” in each case. The result in assay [14] was inactive.
Turning to `O=P(O)(O)CCCl`, the Potency result in assay [1], in assay [2], in assay [3], in assay [5], in assay [6] and in assay [7] was “inactive” each time. Moreover, the Potency result in assay [8], in assay [9], in assay [10], in assay [11], in assay [12] and in assay [13] was “inactive” throughout. Also, the Potency entry in assay [18], in assay [20], in assay [15] and in assay [16] was “inactive” in each case. The compound was classed as inactive in assay [14].
Regarding `C=CC(=O)OCCO`, the Potency result in [1], in [2], in [3], in assay [5], in assay [6] and in [7] was “inactive” in each case. The Potency result in assay [8], in assay [9], in assay [10], in assay [11], in assay [12] and in assay [13] was “inactive” in each case. Moreover, the Potency entry in assay [20] was “inactive”. The compound was called inactive in [14].
For the compound `N#CC(Br)Br`, the Potency result in assay [1], in [2], in assay [3], in assay [5], in assay [6] and in assay [7] was “inactive” each time. In addition, the Potency entry in assay [8], in assay [9], in [10], in assay [11], in assay [12] and in [13] was “inactive” in each case. The Potency entry in assay [18], in assay [20], in assay [15] and in assay [16] was “inactive” in each case. Moreover, in assay [14], the compound was classed as inactive.
On to `C#C[C@]1(O)CC[C@H]2[C@@H]3CCC4=CC(=O)CC[C@]4(C)[C@H]3CC[C@@]21C`, for which the Potency entry in [1], in [3], in [5], in assay [6], in assay [7] and in assay [8] was “inactive” each time. For the same compound, the Potency entry in assay [9], in [11], in [12], in assay [13], in assay [15] and in [16] was “inactive” each time. For the same compound, the Potency in assay [2] was 49 µM (active). Also, the compound was called inactive in [19] and in [14].
Consider `Oc1cc(Cl)ccc1Oc1ccc(Cl)cc1Cl`, for which the Potency entry in [1], in assay [10] and in assay [12] was “inactive” in each case. The Potency in assay [2] is 22.4 µM (active); in assay [3] it was 50.1 µM (active) and inactive; in [5], 50.1 µM (active) and inactive; in assay [6], 22.4 µM (active) and 23.9 µM (active); in assay [7], 22.4 µM (active) and 23.9 µM (active); in [8], 35.5 µM (active) and 23.9 µM (active). For the same compound, the Potency in assay [11] was 22.4 µM (active) and 16.9 µM (active); in assay [13], 31.4 µM (active); in assay [15] it was 31.4 µM (active) and inactive; in [16] it was 31.4 µM (active) and inactive. Besides, the call in [19] and in assay [14] was inactive.
For the compound `c1ccc(N=Nc2ccccc2)cc1`, the Potency entry in [1], in assay [3], in [4], in assay [5], in [6] and in assay [7] was “inactive” each time. Moreover, the Potency result in assay [8], in assay [9], in assay [10], in [11], in assay [12] and in assay [13] was “inactive” each time. For the same compound, the Potency result in assay [15] and in assay [16] was “inactive” throughout. For the same compound, the Potency in assay [20] was 30.6 µM (active). The outcome in assay [14] was inactive.
